Compounds without any hit were thinned out: in the full panel of roughly 83,000, 20% have a hit.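 A percent growth of 40 corresponds to 60% growth inhibition; 0 means no net growth; -100 means all cells died. Active threshold: below 10.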 A number with no mark means an inactive call. Calls of active or inactive are those of the source.
Columns and labels:
Experiment in all cases: NCI-60 one-dose screen, 48 h (100 = growth as untreated, 0 = no growth, -100 = all killed)
Settings in all cases: 10 µM unless noted
NCI-H23 lung = tested on: NCI-H23 lung
NCI-H226 lung = tested on: NCI-H226 lung
NCI-H322M lung = tested on: NCI-H322M lung
HOP-62 NSCLC = tested on: HOP-62 NSCLC
NCI-H460 lung = tested on: NCI-H460 lung
HOP-92 NSCLC = tested on: HOP-92 NSCLC
NCI-H522 lung = tested on: NCI-H522 lung
A549/ATCC NSCLC = tested on: A549/ATCC NSCLC
786-0 renal = tested on: 786-0 renal
COLO 205 colon = tested on: COLO 205 colon
DU-145 prostate = tested on: DU-145 prostate
K-562 leukemia = tested on: K-562 leukemia
MALME-3M melanoma = tested on: MALME-3M melanoma
MDA-MB-231 breast = tested on: MDA-MB-231 breast
RXF 393 renal = tested on: RXF 393 renal
SF-268 CNS = tested on: SF-268 CNS
SF-295 CNS = tested on: SF-295 CNS
SF-539 CNS = tested on: SF-539 CNS
UACC-257 melanoma = tested on: UACC-257 melanoma
M14 melanoma = tested on: M14 melanoma

`Cc1ccc(S(=O)(=O)c2nc(-c3ccccc3)oc2SCC(N)=O)cc1` showed a growth (NCI-H23 lung) of 96.8%, a growth (NCI-H226 lung) of 98.1% and a growth (NCI-H322M lung) of 104%. For the same compound, the growth (HOP-62 NSCLC) was 98.3%, the growth (NCI-H460 lung) was 104% and the growth (HOP-92 NSCLC) was 83.2%. For the same compound, the growth (NCI-H522 lung) was 76.3%, the growth (A549/ATCC NSCLC) was 96.7% and the growth (786-0 renal) was 95%. For the same compound, the growth (COLO 205 colon) was 111%, the growth (DU-145 prostate) was 101% and the growth (K-562 leukemia) was 88.2%. The growth (MALME-3M melanoma) was 98.9%, the growth (MDA-MB-231 breast) was 104% and the growth (RXF 393 renal) was 99%. The growth (SF-268 CNS) was 90%, the growth (SF-295 CNS) was 98.9% and the growth (SF-539 CNS) was 97.2%. It also gave a growth (UACC-257 melanoma) of 113% and a growth (M14 melanoma) of 97.1%.

In the case of `CCN(CC)CCOc1ccc(Nc2ncc3cc(-c4c(Cl)cccc4Cl)c(=O)n(CCOC)c3n2)cc1`, the growth (NCI-H23 lung) is reported as -9.78% (active), the growth (NCI-H226 lung) is reported as 28% and the growth (NCI-H322M lung) is reported as 17.5%. The growth (HOP-62 NSCLC) was 6.51% (active), the growth (NCI-H460 lung) was 3.65% (active) and the growth (HOP-92 NSCLC) was -18.7% (active). The growth (NCI-H522 lung) was -28.5% (active), the growth (A549/ATCC NSCLC) was 0.456% (active) and the growth (786-0 renal) was 5.35% (active). For the same compound, the growth (COLO 205 colon) was -40% (active), the growth (DU-145 prostate) was -13.8% (active) and the growth (K-562 leukemia) was 5.78% (active). The growth (MALME-3M melanoma) was 10.6%, the growth (MDA-MB-231 breast) was -73.2% (active) and the growth (RXF 393 renal) was -64.4% (active). For the same compound, the growth (SF-268 CNS) was -9.68% (active), the growth (SF-295 CNS) was 25.7% and the growth (SF-539 CNS) was -75.7% (active). For the same compound, the growth (UACC-257 melanoma) was 12.9% and the growth (M14 melanoma) was -6.68% (active).

Work on `CCOC(=O)c1c(C)nc2ccccc2c1/C=C/c1ccc(F)cc1` yielded a growth (NCI-H23 lung) of 51.3%, a growth (NCI-H226 lung) of 73.9% and a growth (NCI-H322M lung) of 94.7%. It also gave a growth (HOP-62 NSCLC) of 80.9%, a growth (NCI-H460 lung) of 81.7% and a growth (HOP-92 NSCLC) of 42.1%. The growth (NCI-H522 lung) was 53.8%, the growth (A549/ATCC NSCLC) was 57.7% and the growth (786-0 renal) was 79.5%. For the same compound, the growth (COLO 205 colon) was 83.6%, the growth (DU-145 prostate) was 89.6% and the growth (K-562 leukemia) was 50%. The growth (MALME-3M melanoma) was 98.7%, the growth (MDA-MB-231 breast) was 75.9% and the growth (RXF 393 renal) was 101%. It also gave a growth (SF-268 CNS) of 85.2%, a growth (SF-295 CNS) of 67.7% and a growth (SF-539 CNS) of 81%. For the same compound, the growth (UACC-257 melanoma) was 83% and the growth (M14 melanoma) was 86.5%.

Work on `O=C(Cn1nc(-c2cccc3ccccc23)ccc1=O)NCc1cccc(Cl)c1` yielded a growth (NCI-H23 lung) of 45.2% [50 µM], a growth (NCI-H226 lung) of 38.2% [50 µM] and a growth (NCI-H322M lung) of 70.4% [50 µM]. The growth (HOP-62 NSCLC) was 72.2% [50 µM], the growth (NCI-H460 lung) was 32.2% [50 µM] and the growth (HOP-92 NSCLC) was 26.3% [50 µM]. The growth (NCI-H522 lung) was 17.1% [50 µM], the growth (A549/ATCC NSCLC) was 28.5% [50 µM] and the growth (786-0 renal) was 37.7% [50 µM]. It also gave a growth (COLO 205 colon) of 37.3% [50 µM], a growth (DU-145 prostate) of 55.7% [50 µM] and a growth (K-562 leukemia) of 20.4% [50 µM]. For the same compound, the growth (MALME-3M melanoma) was 70.5% [50 µM], the growth (MDA-MB-231 breast) was 55% [50 µM] and the growth (RXF 393 renal) was 37.7% [50 µM]. It also gave a growth (SF-268 CNS) of 52.9% [50 µM], a growth (SF-295 CNS) of 18.7% [50 µM] and a growth (SF-539 CNS) of 58.3% [50 µM]. It also gave a growth (UACC-257 melanoma) of 44.2% [50 µM] and a growth (M14 melanoma) of 34% [50 µM].

Compound `CCOC(=O)C1=C(CC(O)c2ccc(OC)cc2OC)NC(=O)NC1c1ccccc1` (stereo not given) has a growth (NCI-H23 lung) of 103%, a growth (NCI-H226 lung) of 100% and a growth (NCI-H322M lung) of 104%. It also gave a growth (HOP-62 NSCLC) of 97.8%, a growth (NCI-H460 lung) of 113% and a growth (HOP-92 NSCLC) of 82.5%. It also gave a growth (NCI-H522 lung) of 98.5%, a growth (A549/ATCC NSCLC) of 107% and a growth (786-0 renal) of 102%. The growth (COLO 205 colon) was 126%, the growth (DU-145 prostate) was 110% and the growth (K-562 leukemia) was 56.1%. The growth (MALME-3M melanoma) was 93.8%, the growth (MDA-MB-231 breast) was 99.4% and the growth (RXF 393 renal) was 120%. The growth (SF-268 CNS) was 109%, the growth (SF-295 CNS) was 109% and the growth (SF-539 CNS) was 95.1%. It also gave a growth (UACC-257 melanoma) of 102% and a growth (M14 melanoma) of 109%.

`CC[C@@H](C(=O)[C@@H](C)[C@@H](O)[C@H](C)[C@@H]1O[C@@H]([C@@H](CC)C(=O)ONC(=O)c2ccccc2O)CC[C@@H]1C)C1O[C@]2(C=CC(=O)[C@]3(CC[C@@](C)([C@H]4CC[C@](O)(CC)[C@H](C)O4)O3)O2)[C@H](C)C[C@@H]1C` (stereo not given in full) was tested, and the growth (NCI-H23 lung) was 23.1%, the growth (NCI-H226 lung) was 52.7% and the growth (NCI-H322M lung) was 70%. It also gave a growth (HOP-62 NSCLC) of 58.3%, a growth (NCI-H460 lung) of 33.5% and a growth (HOP-92 NSCLC) of 37.3%. For the same compound, the growth (NCI-H522 lung) was 23.9%, the growth (A549/ATCC NSCLC) was 23.8% and the growth (786-0 renal) was 61.7%. For the same compound, the growth (COLO 205 colon) was 11.6%, the growth (DU-145 prostate) was 40.3% and the growth (K-562 leukemia) was 28.6%. The growth (MALME-3M melanoma) was 4.34% (active), the growth (MDA-MB-231 breast) was 50.9% and the growth (RXF 393 renal) was 35.2%. It also gave a growth (SF-268 CNS) of 54.2%, a growth (SF-295 CNS) of 44.7% and a growth (SF-539 CNS) of 27.5%. The growth (UACC-257 melanoma) was 38.3% and the growth (M14 melanoma) was 63.6%.

`Clc1ccc(-c2cc(-c3ccccc3)nc(N3CCN(CCCNc4ccnc5cc(Cl)ccc45)CC3)n2)cc1` showed a growth (NCI-H23 lung) of 69%, a growth (NCI-H226 lung) of 45.9% and a growth (NCI-H322M lung) of 28.2%. For the same compound, the growth (HOP-62 NSCLC) was 82.1%, the growth (NCI-H460 lung) was -12.8% (active) and the growth (HOP-92 NSCLC) was 26.6%. The growth (NCI-H522 lung) was 9.55% (active), the growth (A549/ATCC NSCLC) was 43.6% and the growth (786-0 renal) was -73.2% (active). For the same compound, the growth (COLO 205 colon) was -54.2% (active), the growth (DU-145 prostate) was 19.2% and the growth (K-562 leukemia) was -14.7% (active). For the same compound, the growth (MALME-3M melanoma) was -32.8% (active), the growth (MDA-MB-231 breast) was -51.7% (active) and the growth (RXF 393 renal) was -60.5% (active). The growth (SF-268 CNS) was 13.5%, the growth (SF-295 CNS) was 39.6% and the growth (SF-539 CNS) was -65.7% (active). The growth (UACC-257 melanoma) was 39.2% and the growth (M14 melanoma) was -51.8% (active).
